# According to PubChem BioAssay (Tox21):
# Results filed as inconclusive are left out. Entries that show only a call come without a potency. Activity calls are given as the source filed them. Unless noted, calls follow the shape of the dose curve; as a rule, active = well fitted curve in the direction sought with a large enough effect in the repeat runs; inconclusive = weak or mixed curves; inactive = no such curve, though single readings can be large; an effect the other way counts as inactive or inconclusive.
# Legend:
# [1] = qHTS assay to identify small molecule antagonists of the estrogen receptor beta (ER-beta) signaling pathway - cell viability counter screen (AID 1259382); details: ER-beta-UAS-bla HEK293T viability, CellTiter-Glo luminescence, 16 h; series mostly up to 92.4 µM;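 also: HEK293T cells carrying ER-beta-UAS-bla reporter stimulated with estradiol; nearly all actives have a fitted effect of over 55% in size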
# Outline: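 HEK293T ER-beta-UAS-bla, 2% charcoal-stripped FBS; compounds + 1nM E2 16 hr 37C; CellTiter-Glo luminescence, 30 min RT.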
# [2] = molecular target: Estrogen receptor (Homo sapiens) (UniProt P03372); experiment: qHTS assay to identify small molecule agonists of the estrogen receptor alpha (ER-alpha) signaling pathway in the presence of an antagonist (AID 1259383; calls by dose curve; also: top concentration of the series differs between compounds; nearly all actives have a fitted effect of over 15% in size); details: VM7Luc4E2 cells, ERE-luciferase, +ICI-182,780, 22 h; series mostly up to 92.4 µM
# Estrogen receptor (Homo sapiens), sequence (P03372 whole entry, looked up): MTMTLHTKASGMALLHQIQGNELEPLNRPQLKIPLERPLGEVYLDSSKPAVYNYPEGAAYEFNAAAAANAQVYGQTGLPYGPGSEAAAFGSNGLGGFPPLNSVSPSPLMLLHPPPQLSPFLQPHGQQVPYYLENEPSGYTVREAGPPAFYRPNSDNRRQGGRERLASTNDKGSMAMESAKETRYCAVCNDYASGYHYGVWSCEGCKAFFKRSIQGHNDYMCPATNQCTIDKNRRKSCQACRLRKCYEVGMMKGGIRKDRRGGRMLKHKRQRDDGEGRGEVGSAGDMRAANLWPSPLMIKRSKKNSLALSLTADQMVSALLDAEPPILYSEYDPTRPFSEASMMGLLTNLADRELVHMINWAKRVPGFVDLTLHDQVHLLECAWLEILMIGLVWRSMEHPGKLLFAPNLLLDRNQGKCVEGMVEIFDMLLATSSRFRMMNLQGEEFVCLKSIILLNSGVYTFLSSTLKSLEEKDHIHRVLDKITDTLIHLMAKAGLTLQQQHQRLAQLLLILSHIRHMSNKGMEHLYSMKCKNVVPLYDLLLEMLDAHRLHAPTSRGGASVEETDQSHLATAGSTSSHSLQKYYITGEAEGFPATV
# Outline: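 ER-alpha agonism measured under antagonist challenge: 10.0nM ICI-182,780 (final) plus compound, 15 concentrations, 22hr, VM7Luc4E2 ERE-luciferase cells. Read by luminescence.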
# [3] = qHTS assay to identify small molecule agonists of the estrogen receptor alpha (ER-alpha) signaling pathway in the presence of an antagonist - cell viability counter screen (AID 1259386); details: VM7Luc4E2 viability, CellTiter-Fluor fluorescence, 22 h; series mostly up to 92.4 µM;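 also: cells exposed to compounds for 22 h at 37 °C before the viability read; nearly all actives have a fitted effect of over 30% in size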
# Outline: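 Steps: 5-day stripped-FBS culture; seed and incubate 24hr; add ICI-182,780 (10.0nM final); pin 15-point compound titration; incubate 22hr at 37C; add CellTiter-Fluor at 21hr; read fluorescence.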
# [4] = molecular target: Progesterone receptor (Homo sapiens) (UniProt P06401); experiment: qHTS assay to identify small molecule agonists of the progesterone receptor (PR) signaling pathway (AID 1346784; calls by dose curve; also: nearly all actives have a fitted effect of over 30% in size); details: PR-UAS-bla HEK293T, beta-lactamase FRET ratio, 16 h; series mostly up to 92.4 µM
# Progesterone receptor (Homo sapiens), sequence (P06401 whole entry, looked up): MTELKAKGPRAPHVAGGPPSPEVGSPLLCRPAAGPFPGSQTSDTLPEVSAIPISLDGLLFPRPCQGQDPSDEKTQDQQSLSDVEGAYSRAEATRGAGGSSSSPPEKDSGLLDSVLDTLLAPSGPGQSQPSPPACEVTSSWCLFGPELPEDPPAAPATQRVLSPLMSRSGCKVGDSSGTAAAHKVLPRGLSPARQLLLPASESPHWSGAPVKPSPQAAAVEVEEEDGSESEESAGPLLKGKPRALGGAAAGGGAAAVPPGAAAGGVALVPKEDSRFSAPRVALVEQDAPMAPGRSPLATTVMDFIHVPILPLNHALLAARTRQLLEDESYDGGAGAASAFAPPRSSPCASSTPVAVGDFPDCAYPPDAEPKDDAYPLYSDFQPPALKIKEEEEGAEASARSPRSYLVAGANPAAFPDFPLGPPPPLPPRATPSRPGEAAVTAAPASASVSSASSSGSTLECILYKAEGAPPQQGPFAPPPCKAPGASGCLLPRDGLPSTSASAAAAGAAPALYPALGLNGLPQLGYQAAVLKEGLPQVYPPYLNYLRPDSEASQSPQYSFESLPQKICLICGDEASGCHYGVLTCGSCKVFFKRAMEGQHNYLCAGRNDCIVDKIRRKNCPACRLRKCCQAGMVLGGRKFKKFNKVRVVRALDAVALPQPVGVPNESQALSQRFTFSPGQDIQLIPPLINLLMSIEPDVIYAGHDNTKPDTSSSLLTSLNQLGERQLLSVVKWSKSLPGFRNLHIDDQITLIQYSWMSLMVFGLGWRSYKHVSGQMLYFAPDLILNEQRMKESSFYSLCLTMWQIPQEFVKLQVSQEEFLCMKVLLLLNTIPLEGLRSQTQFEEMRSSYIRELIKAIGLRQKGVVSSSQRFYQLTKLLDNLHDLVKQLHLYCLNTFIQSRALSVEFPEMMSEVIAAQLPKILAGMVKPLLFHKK
# Outline: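 PR-UAS-bla HEK 293T cells (beta-lactamase reporter under UAS) in 2% charcoal-stripped FBS, dosed with 23 nL compound after 6 hr, incubated 16hr at 37C. LiveBLAzer B/G FRET substrate added, fluorescence read after 2 hours.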
# [5] = qHTS assay to identify small molecule antagonists of the progesterone receptor (PR) signaling pathway - cell viability counter screen (AID 1346798); details: PR-UAS-bla HEK293T viability, CellTiter-Glo luminescence, 16 h; series mostly up to 92.4 µM; also: nearly all actives have a fitted effect of over 50% in size; also: potency is read from the fitted curve at half-maximal effect
# Outline: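 PR-UAS-bla HEK293T cells, 3,000/well in 2% charcoal-stripped FBS medium, dosed with compounds plus R5020 agonist and incubated 16 h at 37C. Viability then measured in the same wells by CellTiter-Glo luminescence after 30 min at RT.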
# [6] = qHTS assay to identify small molecule agonists of the progesterone receptor (PR) signaling pathway - cell viability counter screen (AID 1346799; calls by dose curve; also: nearly all actives have a fitted effect of over 45% in size; also: potency is read from the fitted curve at half-maximal effect); details: PR-UAS-bla HEK293T viability, CellTiter-Glo luminescence, 16 h; series mostly up to 92.4 µM
# Outline: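 Counter screen in the PR-UAS-bla HEK293T wells (2% charcoal-stripped FBS, 16 h compound exposure at 37 C) after the bla read. CellTiter-Glo added, 30 min at room temperature, luminescence read as cell viability.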
# [7] = qHTS assay to identify small molecule antagonists of the TGF-beta/Smad signaling pathway - cell viability counter screen (AID 1346824); details: SBE-bla HEK293T viability, CellTiter-Glo luminescence; series mostly up to 76.8 µM; also: nearly all actives have a fitted effect of over 50% in size
# Outline: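 SBE-bla HEK 293T cells, incubated overnight, then compound plus 0.25 ng/mL TGF-beta1 (stock added) for 5 hr at 37 C. Viability was read in the same wells by CellTiter-Glo luminescence after 30 min at room temperature.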
# [8] = molecular target: Progesterone receptor (Homo sapiens) (UniProt P06401); experiment: qHTS assay to identify small molecule antagonists of the progesterone receptor (PR) signaling pathway (AID 1346795; active = well fitted inhibition curve with a large enough effect in the signal ratio in the repeat runs, not every such curve was filed as active; the % refers to the signal ratio; also: potency is read from the fitted curve at half-maximal effect); details: PR-UAS-bla HEK293T, beta-lactamase FRET ratio, 16 h; series mostly up to 92.4 µM
# Outline: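 PR-UAS-bla HEK293T cells with beta-lactamase reporter under UAS control, in 2% charcoal-stripped FBS, treated with compounds plus 1 nM promegestone (R5020, final) for 16 hr at 37C. Read-out: FRET beta-lactamase substrate fluorescence after 2 hr at room temperature.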
# [9] = qHTS assay to identify small molecule agonists or antagonists of the thyroid stimulating hormone receptor (TSHR) signaling pathway - wild type cell line counter screen (AID 1259384; calls by dose curve); details: HEK293 wild type, cAMP HTRF counter-screen, stronger effect = higher value; series mostly up to 92.4 µM
# Outline: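 Wild-type Hek293 cells, 800/well, 18 h at 37C, then compound with Ro20-1724 for 30 min RT. cAMP by HTRF (cAMP-d2/anti-cAMP cryptate), 1 h RT, fluorescence read. 15 concentrations, triplicates.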
# [10] = molecular target: Thyrotropin receptor (Homo sapiens) (UniProt P16473); experiment: qHTS assay to identify small molecule antagonists of the thyroid stimulating hormone receptor (TSHR) signaling pathway (AID 1259385; calls by dose curve; also: nearly all actives have a fitted effect of over 20% in size); details: TSHR-HEK293 cAMP HTRF, TSH-stimulated antagonist mode; series mostly up to 92.4 µM
# Thyrotropin receptor (Homo sapiens), sequence (P16473 whole entry, looked up): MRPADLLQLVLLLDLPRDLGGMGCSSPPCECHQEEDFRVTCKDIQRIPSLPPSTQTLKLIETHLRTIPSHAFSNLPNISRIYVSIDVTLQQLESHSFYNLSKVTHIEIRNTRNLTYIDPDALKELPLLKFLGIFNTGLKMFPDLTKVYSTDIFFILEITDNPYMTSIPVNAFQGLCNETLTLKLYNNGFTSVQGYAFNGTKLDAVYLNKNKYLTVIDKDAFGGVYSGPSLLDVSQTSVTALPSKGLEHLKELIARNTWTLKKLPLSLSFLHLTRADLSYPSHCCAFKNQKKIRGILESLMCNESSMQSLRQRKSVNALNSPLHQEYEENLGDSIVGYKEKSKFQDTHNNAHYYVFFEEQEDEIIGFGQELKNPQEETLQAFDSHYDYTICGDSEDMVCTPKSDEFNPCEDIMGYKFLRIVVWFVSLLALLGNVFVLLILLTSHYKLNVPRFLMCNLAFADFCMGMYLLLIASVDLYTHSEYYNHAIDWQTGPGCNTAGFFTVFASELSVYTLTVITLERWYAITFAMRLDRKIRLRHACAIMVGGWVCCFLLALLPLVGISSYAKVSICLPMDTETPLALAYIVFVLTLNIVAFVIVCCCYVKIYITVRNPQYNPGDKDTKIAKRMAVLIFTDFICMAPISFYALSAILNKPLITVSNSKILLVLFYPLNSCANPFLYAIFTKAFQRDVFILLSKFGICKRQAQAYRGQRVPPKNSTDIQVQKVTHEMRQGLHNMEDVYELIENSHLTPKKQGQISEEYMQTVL
# Outline: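 TSHR-HEK293 cells (800/well) plated 18 h, then compounds with Ro20-1724 and TSH at 1.5 ng/mL final, 30 min at room temperature. cAMP quantified by HTRF (cAMP-d2/anti-cAMP-cryptate, 1 h); 15 concentrations in triplicate.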
SMILES,outcome [1],outcome [2],Potency [3],Potency [4],Potency [5],Potency [6],outcome [7],Potency [8],outcome [9],outcome [10]
Cc1c(C(C)C)c(=O)n(-c2ccccc2)n1C,inactive,inactive,inactive,inactive,inactive,inactive,inactive,–,–,–
CC(C)C(=O)Nc1cccc(C(F)(F)F)c1,inactive,inactive,inactive,inactive,inactive,inactive,inactive,inactive,–,–
CCNC(=O)NCCCOc1cccc(CN2CCCCC2)c1,inactive,inactive,inactive,inactive,inactive,–,inactive,inactive,–,–
CC(C)SCc1ccco1,inactive,inactive,inactive,inactive,inactive,inactive,inactive,inactive,–,–
CC(C)CCO,inactive,inactive,inactive,inactive,inactive,inactive,inactive,inactive,–,–
CN(C1CCCCC1)S(=O)(=O)c1ccccc1N,inactive,–,inactive,inactive,inactive,inactive,inactive,17.2 µM (active),inactive,inactive
Cc1ccccc1OCC1CO1 (stereo not drawn),inactive,inactive,inactive,inactive,inactive,–,inactive,inactive,–,–
CC(C)(C)NCCO,inactive,inactive,inactive,inactive,30.6 µM (active),48.6 µM (active),inactive,–,–,–
C=CCOCC(O)CCl (stereo not drawn),inactive,inactive,inactive,inactive,inactive,–,inactive,inactive,–,–
CC(=O)OCC(=O)[C@@]1(O)[C@H](OC(C)=O)C[C@H]2[C@@H]3CCC4=CC(=O)C=C[C@]4(C)[C@@]3(F)[C@@H](O)C[C@@]21C,inactive,inactive,inactive,inactive,inactive,inactive,inactive,–,–,–
CCCOCCOCCOCCO,inactive,inactive,inactive,inactive,inactive,–,inactive,–,–,–
CC(=O)OCCCc1ccccc1,inactive,–,inactive,inactive,inactive,inactive,inactive,inactive,inactive,inactive
CC(C)c1ccccc1O,inactive,–,inactive,inactive,inactive,inactive,inactive,inactive,inactive,inactive
Cc1ccc(S(=O)(=O)NC(=O)NC2CCCCCCC2)cc1,inactive,–,inactive,inactive,inactive,inactive,inactive,inactive,inactive,inactive
O=C(O)C(=O)Nc1cccc(-c2nn[nH]n2)c1,inactive,–,inactive,inactive,inactive,inactive,inactive,inactive,inactive,–
FC(F)(F)c1ccc(Cl)cc1Cl,inactive,–,inactive,inactive,inactive,inactive,inactive,inactive,inactive,–
O=C(c1ccc2c(c1)C(=O)OC2=O)c1ccc2c(c1)C(=O)OC2=O,inactive,–,inactive,inactive,inactive,–,inactive,inactive,inactive,inactive
C/C=C(\C)C(=O)OCC/C=C\CC,inactive,–,inactive,inactive,inactive,inactive,inactive,inactive,inactive,inactive
O=c1cc(O)c(Cl)c[nH]1,inactive,–,inactive,–,inactive,inactive,inactive,–,inactive,inactive
